Results on 21 compounds are retold here after PubChem BioAssay (EPA / NIEHS).

Records with an inconclusive call do not appear. Active and inactive are the calls of the source. The calls were made as follows: active = hit-call score of the fitted dose curve at least 0.9, where 1 is the maximum; inconclusive = response in the unintended direction; inactive = score below 0.9.

A short description of assay [1]: TOX21_p53_BLA_p2_viability: Viability Assessment in the Tox21 HCT-116 p53 Agonism Beta-lactamase Assay, Phase 2 (AID 2283591).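 Also: compound exposure lasted 16 h at 37 °C; actives lower the ATP signal meaning cytotoxicity.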 A digest of the protocol:
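HCT-116 p53-bla cells (4000/well) rested 5 h at 37C, then received compounds in DMSO (217-fold dilution) for 16 h at 37C, 5% CO2. After the CCF4 read, CellTiter-Glo was added; ATP luminescence was read after 30 min at room temperature.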

In assay [2] the target is Cellular tumor antigen p53 (Homo sapiens) (UniProt P04637). The experiment in a line: TOX21_p53_BLA_p2_ratio: Tox21 HCT-116 p53 Agonism Beta-lactamase Assay, Ratio, Phase 2 (AID 2283592). A digest of the protocol: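 Read-out is the blue/green (460/530 nm, 405 nm excitation) ratio after 2 h CCF4-AM loading, fitted as gain versus DMSO. Compounds, pinned at 217-fold dilution from DMSO stocks, stayed 16 h on HCT-116 beta-lactamase reporter cells seeded 5 h earlier.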
Chain of Cellular tumor antigen p53 (Homo sapiens) (P04637 whole entry, looked up): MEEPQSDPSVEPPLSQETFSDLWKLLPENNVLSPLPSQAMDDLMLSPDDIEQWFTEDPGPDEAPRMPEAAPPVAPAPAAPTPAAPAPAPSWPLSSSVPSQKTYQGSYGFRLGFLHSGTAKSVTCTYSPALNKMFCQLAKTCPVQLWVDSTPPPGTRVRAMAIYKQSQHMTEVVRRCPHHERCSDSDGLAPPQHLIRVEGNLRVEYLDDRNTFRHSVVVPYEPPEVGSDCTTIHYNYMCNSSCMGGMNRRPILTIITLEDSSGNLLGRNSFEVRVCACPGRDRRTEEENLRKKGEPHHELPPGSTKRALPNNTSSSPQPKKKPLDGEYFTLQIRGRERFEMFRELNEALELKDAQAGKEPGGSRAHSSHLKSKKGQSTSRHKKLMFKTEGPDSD

Assay [3] in a line: TOX21_p53_BLA_p3_viability: Viability Assessment in the Tox21 HCT-116 p53 Agonism Beta-lactamase Assay, Phase 3 (AID 2283593).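 Also: cells exposed to compound for 16 h before reading.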 A digest of the protocol:
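HCT-116 cells (4000/well) rested 5 h at 37C, then got DMSO compounds by pin tool (217-fold dilution) for 16 h at 37C, 5% CO2. After the bla read, CellTiter-Glo was added and luminescence read at 30 min, room temperature.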

For assay [4], the target named is Cellular tumor antigen p53 (Homo sapiens) (UniProt P04637). The experiment in a line: TOX21_p53_BLA_p3_ratio: Tox21 HCT-116 p53 Agonism Beta-lactamase Assay, Ratio, Phase 3 (AID 2283596). A digest of the protocol: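 Cells were seeded at 4000/well, rested 5 h at 37C, then dosed with DMSO compound solutions (217-fold dilution) for 16 h. CCF4-AM substrate was loaded for 2 h at room temperature, and the 460/530 nm emission ratio was fitted for gain of signal versus DMSO.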

Assay [5] in a line: TOX21_p53_BLA_p4_viability: Viability Assessment in the Tox21 HCT-116 p53 Agonism Beta-lactamase Assay, Phase 4 (AID 2283597).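 Also: hits lower the luminescence signal meaning cytotoxicity.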 The method, boiled down:
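Cytotoxicity as reduced cellular ATP (CellTiter-Glo luminescence, 30 min room temperature), measured in the same wells following the CCF4 FRET p53 reading. Human HCT-116 cells received compounds in DMSO (217-fold dilution) for 16 h.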

For assay [6], the target named is Cellular tumor antigen p53 (Homo sapiens) (UniProt P04637). Kind of assay: TOX21_p53_BLA_p5_ratio: Tox21 HCT-116 p53 Agonism Beta-lactamase Assay, Ratio, Phase 5 (AID 2283599). A digest of the protocol:
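HCT-116 cells carrying a p53-inducible beta-lactamase reporter were seeded at 4000 cells/well and dosed after 5 h with compound in DMSO (217-fold dilution). After 16 h at 37C, CCF4-AM substrate was added for 2 h, and the 460/530 nm emission ratio was scored as gain-of-signal versus DMSO.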

The nature of assay [7]: TOX21_p53_BLA_p5_viability: Viability Assessment in the Tox21 HCT-116 p53 Agonism Beta-lactamase Assay, Phase 5 (AID 2283600). A digest of the protocol: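 Viability came from CellTiter-Glo ATP luminescence, read after 30 min at room temperature. Before this, HCT-116 p53-bla cells (4000/well) had 16 hours of compound exposure at 37C, with DMSO stocks diluted 217-fold on transfer.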

Assay [8] has as its target Cellular tumor antigen p53 (Homo sapiens) (UniProt P04637). Kind of assay: TOX21_p53_BLA_p4_ratio: Tox21 HCT-116 p53 Agonism Beta-lactamase Assay, Ratio, Phase 4 (AID 2283601). A digest of the protocol: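 HCT116 cells carrying an inducible beta-lactamase reporter were plated at 4000 cells/well, rested 5 h, then exposed to compounds in DMSO (217-fold dilution) for 16 h at 37C. CCF4-AM substrate was loaded 2 h at room temperature; 460/530 nm emission ratio scored gain-of-signal versus DMSO.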

`Oc1ccc(Cl)c2cccnc12`: the result in assay [1], in assay [2], in assay [3], in assay [4], in assay [5] and in assay [6] was inactive. Also, the result in assay [7] and in assay [8] was inactive.
As a reminder, the AC50 is the midpoint of the concentration-response curve, whichever way the signal moves. With `N#CC(c1ccc(Cl)cc1)c1c(Cl)cc(-n2ncc(=O)[nH]c2=O)cc1Cl` (stereo not drawn), the call in assay [1] and in assay [7] was inactive. Further, the AC50 in assay [2] is 19.6 µM (active); in assay [3] it was 32.2 µM (active); in assay [4] it was 20.3 µM (active); in assay [5], 31.4 µM (active); in assay [6], 22.1 µM (active); in assay [8], 22.1 µM (active).
Consider `Cn1cnc2c(F)c(Nc3ccc(Br)cc3Cl)c(C(=O)NOCCO)cc21`, for which the compound was called inactive in assay [1], in assay [2], in assay [3], in assay [4], in assay [5] and in assay [6]. The result in assay [7] and in assay [8] was inactive.
In the case of `Cc1cc(/C=C/c2ccc3cc(N(C)C)ccc3[n+]2C)c(C)n1-c1ccccc1`, the AC50 in assay [1] was 16.7 µM (active); in assay [2], 13.4 µM (active); in assay [4], 16.1 µM (active); in assay [5], 16.6 µM (active); in assay [6], 15.8 µM (active); in assay [8] it was 20.1 µM (active). In addition, the result in assay [3] and in assay [7] was inactive.
For the compound `O=C(Nc1ccc(Cl)cc1)Nc1ccc(Cl)c(C(F)(F)F)c1`, the AC50 was 32.8 µM (active) in assay [1]; 5.23 µM (active) in assay [2]; 11.2 µM (active) in assay [4]; 33.1 µM (active) in assay [5]; 19.5 µM (active) in assay [6]; 39.6 µM (active) in assay [7]. Also, in assay [8], the half-maximal activity concentration (AC50) was 6.95 µM (active). In addition, the outcome in assay [3] was inactive.
For the compound `N#CCc1cccc(C(F)(F)F)c1`, the call in assay [1], in assay [2], in assay [3], in assay [4], in assay [5] and in assay [6] was inactive. Further, the call in assay [7] and in assay [8] was inactive.
Take `CCCC(c1cc(C(C)(C)C)c(O)cc1C)c1cc(C(C)(C)C)c(O)cc1C`: the AC50 in assay [1] was 15 µM (active); in assay [2] it was 32.8 µM (active); in assay [3], 19.5 µM (active); in assay [4], 30.6 µM (active); in assay [5] it was 9.81 µM (active); in assay [6], 32.2 µM (active). For the same compound, the AC50 in assay [7] is 17.2 µM (active); in assay [8], 19.7 µM (active).
For the compound `CC(NCCC(c1ccccc1)c1ccccc1)c1ccccc1` (stereo not drawn), the AC50 in assay [1] was 26.6 µM (active); in assay [2] it was 33.9 µM (active); in assay [5], 32.5 µM (active); in assay [6], 35.8 µM (active); in assay [8] it was 39.4 µM (active). Also, the call in assay [3], in assay [4] and in assay [7] was inactive.
For `CSc1nc2cc(Oc3cccc(Cl)c3Cl)c(Cl)cc2[nH]1`, the AC50 in assay [1] was 14.5 µM (active); in assay [2], 33.3 µM (active); in assay [3] it was 22.6 µM (active); in assay [4] it was 33.9 µM (active); in assay [5], 33.2 µM (active); in assay [8] it was 20.5 µM (active). The result in assay [6] and in assay [7] was inactive.
Turning to `CCOC(=O)COc1ccc2c(=O)cc(-c3ccccc3)oc2c1`, the compound was classed as inactive in assay [1], in assay [2], in assay [3], in assay [4], in assay [5] and in assay [6]. The outcome in assay [7] and in assay [8] was inactive.
For the compound `Cc1c(C)n(Cc2ccccc2)c2ccc(C(=O)OCCN(C)C)cc12`, the compound was classed as inactive in assay [1], in assay [2], in assay [3], in assay [4], in assay [6] and in assay [7]. Moreover, in assay [8], the outcome was inactive. Also, the AC50 in assay [5] was 18.3 µM (active).
`[O]=[Bi]`: the outcome in assay [1], in assay [2], in assay [3], in assay [4], in assay [5] and in assay [6] was inactive. The outcome in assay [7] and in assay [8] was inactive.
Regarding `COc1ccc(C(=O)CC(=O)c2ccc(C(C)(C)C)cc2)cc1`, the outcome in assay [1], in assay [3], in assay [4], in assay [5], in assay [6] and in assay [7] was inactive. Besides, the outcome in assay [8] was inactive. For the same compound, the AC50 in assay [2] was 18.5 µM (active).
Consider `OC[C@@H](O)[C@@H](O[C@@H]1O[C@H](CO)[C@H](O)[C@H](O)[C@H]1O)[C@H](O)[C@@H](O)CO`, for which the outcome in assay [1], in assay [2], in assay [3], in assay [4], in assay [5] and in assay [6] was inactive. In addition, the outcome in assay [7] and in assay [8] was inactive.
In the case of `COc1cccc2c1C(=O)c1c(O)c3c(c(O)c1C2=O)C[C@@](O)(C(=O)CO)C[C@@H]3O[C@H]1C[C@H](N)[C@H](O[C@@H]2CCCCO2)[C@H](C)O1`, the AC50 in assay [1] was 7.4 µM (active); in assay [2], 6.79 µM (active); in assay [3], 7.5 µM (active); in assay [4] it was 7.49 µM (active); in assay [5], 7.64 µM (active); in assay [6], 7.29 µM (active). For the same compound, the AC50 in assay [8] is 7.58 µM (active). Further, the result in assay [7] was inactive.
Consider `CCCCN(CCCC)c1ccc(C(=O)c2ccccc2C(=O)O)c(O)c1`, for which the half-maximal activity concentration (AC50) in assay [1] was 17.2 µM (active); in assay [3], 23.1 µM (active); in assay [4], 39.8 µM (active); in assay [5], 21.2 µM (active); in assay [6], 52.2 µM (active); in assay [7] it was 20.3 µM (active). The AC50 in assay [8] was 45.5 µM (active). Further, the outcome in assay [2] was inactive.
As for `CCOC(CN1CCN(CC(C)C(=O)c2ccccc2)CC1)c1ccccc1` (stereo not drawn), the compound was called inactive in assay [1], in assay [2], in assay [3], in assay [4], in assay [5] and in assay [6]. For the same compound, the outcome in assay [7] and in assay [8] was inactive.
For `[O-][N+](=Nc1ccccc1)c1ccccc1`, the call in assay [1], in assay [2], in assay [3], in assay [4], in assay [5] and in assay [6] was inactive. Further, the result in assay [7] and in assay [8] was inactive.
Turning to `C[C@]12O[C@H](C[C@]1(O)CO)n1c3ccccc3c3c4c(c5c6ccccc6n2c5c31)CNC4=O`, the AC50 in assay [1] is 1.06 µM (active); in assay [2], 0.0434 µM (active); in assay [3] it was 1.13 µM (active); in assay [4], 0.0715 µM (active); in assay [5] it was 2.24 µM (active); in assay [6], 0.0787 µM (active). Also, the AC50 in assay [8] is 0.0528 µM (active). Moreover, the call in assay [7] was inactive.
Consider `C[N+]1([O-])CCOCC1`, for which the call in assay [1], in assay [2], in assay [3], in assay [4], in assay [5] and in assay [6] was inactive. For the same compound, the compound was classed as inactive in assay [7] and in assay [8].
As for `CC(C)(C)C(=O)C(Oc1ccc(Cl)cc1)n1ccnc1` (stereo not drawn), the result in assay [1], in assay [2], in assay [3], in assay [4], in assay [5] and in assay [6] was inactive. Besides, the compound was called inactive in assay [7] and in assay [8].
